From PubChem
GC-B act: human GC-B receptor activators, primary screen, HEK293 GC-B cells, cGMP TR-FRET, EC30 CNP; actives 0.11% (n = 370,000); AID 1920062, 2024; activation, % at 10 µM; 0% at EC30 CNP, 100% saturating CNP; Atrial natriuretic peptide receptor 2 (Homo sapiens), P20594;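 active = activation at 10 µM reaching about 35% in either raw or pattern-adjusted values, limit read from the data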
NPR1 activator: GC-A stimulated cGMP production enhancers – HEK293 GC-A cells, cGMP TR-FRET, EC30 ANP, primary screen; Atrial natriuretic peptide receptor 1 (Homo sapiens), P16066; 0% at EC30 ANP, 100% saturating ANP; activation, % at 10 µM; actives 0.14% (n = 370,000); AID 1671463, 2021; in the data active = activation above about 40%
bovine MsrA act: bovine MsrA enzyme activators, primary screen, biochemical, absorbance, HTS; Methionine sulfoxide reductase A (Bos taurus); purified bovine MsrA, absorbance read-out; activation, % at 10.6 µM; actives 0.3% (n = 360,000); AID 602163, 2012; in the data active = activation above about 7.5%;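 note: 0% = vehicle and 100% = reference activator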
m5-HT2A agonist: mouse Htr2a agonists via beta-arrestin recruitment, primary screen, cell-based, luminescence; 5-hydroxytryptamine receptor 2A (Mus musculus), P35363; CHO-K1 mHTR2A beta-arrestin complementation; percent of 30 µM serotonin response; activation, % at 7.6 µM; actives 0.66% (n = 360,000); AID 624169, 2012;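 active = activation above a run cutoff, the mean activation of all tested compounds plus 3 SD, cut at about 14% in these data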;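 note: 0% = plate median of compound wells and 100% = 30 µM serotonin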
Target sequence (P35363 whole entry, looked up): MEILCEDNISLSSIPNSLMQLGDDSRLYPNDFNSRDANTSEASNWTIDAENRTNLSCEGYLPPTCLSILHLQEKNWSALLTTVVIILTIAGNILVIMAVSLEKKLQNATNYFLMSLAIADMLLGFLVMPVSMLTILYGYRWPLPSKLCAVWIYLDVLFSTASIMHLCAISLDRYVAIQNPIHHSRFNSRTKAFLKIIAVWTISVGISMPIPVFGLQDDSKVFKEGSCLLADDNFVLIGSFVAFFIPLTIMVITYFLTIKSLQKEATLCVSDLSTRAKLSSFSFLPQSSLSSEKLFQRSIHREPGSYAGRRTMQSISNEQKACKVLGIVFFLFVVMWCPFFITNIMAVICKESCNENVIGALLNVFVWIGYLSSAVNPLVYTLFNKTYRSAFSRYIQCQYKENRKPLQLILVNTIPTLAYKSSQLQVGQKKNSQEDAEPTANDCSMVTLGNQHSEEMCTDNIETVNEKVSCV
MsrA inh: bovine MsrA enzyme inhibitors, primary screen, biochemical, absorbance, HTS | Methionine sulfoxide reductase A (Bos taurus) | purified bovine MsrA, absorbance read-out | inhibition, % at 15.5 µM | actives 0.75% (n = 360,000); in the data active = inhibition above about 4.5%;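 note: 0% = vehicle wells with enzyme and 100% = reference inhibitor wells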
Starred values were filed as active, the others as inactive. Only some compounds are listed: those with a hit (about 1.8% of all), similar ones and a draw of the others.

COC(=O)c1ccc2nc(-c3ccc(F)cc3)c(Cc3cccc(F)c3)n2c1 was read as GC-B act 38.9*, NPR1 activator 28.3, bovine MsrA act -0.4, m5-HT2A agonist 2.2 and MsrA inh -0.4.
`Cc1ccc(CC(=O)N2CC(C)OC(C)C2)cc1` (stereo not given) gave GC-B act 0.9, NPR1 activator -0.3, bovine MsrA act -2.7, m5-HT2A agonist -2.3 and MsrA inh 0.1.
CCOc1ccc(-c2nnc(-c3cccs3)o2)cc1 was read as GC-B act -10.6, NPR1 activator -30.7, bovine MsrA act -0.8, m5-HT2A agonist 0.5 and MsrA inh 0.0.
Screening C=CCN=C1NC(c2ccc(F)cc2)C(C(=O)OC)=C(C)N1Cc1ccccc1C(F)(F)F (stereo not given) returned GC-B act -19.6, NPR1 activator -22.9 and MsrA inh -0.1.
For Cn1c(=O)cc(OCC(=O)NCCCN2CCN(c3ccccc3F)CC2)c2ccccc21 the results were GC-B act 2.4, NPR1 activator -2.3, bovine MsrA act -1.5, m5-HT2A agonist 24.8* and MsrA inh 3.0.
For COc1ccccc1/C=C/C=N/NC(=O)c1ccco1 the results were GC-B act -7.1, NPR1 activator 11.5, bovine MsrA act -6.3, m5-HT2A agonist -2.6 and MsrA inh 4.6*.
`CC(C)C[C@H]1CN=C(N(C)C)N1CC1CCCCCC1` gave GC-B act -18.5, NPR1 activator -15.1, bovine MsrA act -9.2, m5-HT2A agonist -3.4 and MsrA inh -0.2.
Screening COc1cccc(C(=O)NCCN2C(=O)C3C4C=CC(C4)C3C2=O)c1 (stereo not given) returned GC-B act -2.5 and NPR1 activator 3.3.
O=[N+]([O-])c1cccc(NCCCN2CCC(C(O)(c3ccccc3)c3ccccc3)CC2)c1 was read as GC-B act -8.3 and NPR1 activator -22.1.
CCCC(=O)Nc1nc2c(C)c(Cl)ccc2s1 was read as GC-B act -3.4, NPR1 activator 42.5*, bovine MsrA act -2.6, m5-HT2A agonist -1.9 and MsrA inh 0.3.
`CN(c1ccc(O)cc1)c1nc(O)c(C2=c3ccccc3=NC2=O)s1` gave GC-B act -5.5, NPR1 activator 40.7*, bovine MsrA act -4.3, m5-HT2A agonist -1.8 and MsrA inh 1.6.
For O=C(N/N=C/c1ccc(-c2ccc(S(=O)(=O)Nc3ncccn3)cc2)o1)c1cc2ccccc2cc1O the results were GC-B act 1.2, NPR1 activator 0.1, bovine MsrA act -4.4, m5-HT2A agonist -3.9 and MsrA inh 4.0.
Screening COc1ccc(C(CC(=O)N2CCCC2)c2c(OC)cc(OC)c3c(-c4ccccc4)cc(=O)oc23)cc1 (stereo not given) returned GC-B act -1.3, NPR1 activator -2.2, bovine MsrA act 9.0*, m5-HT2A agonist -5.2 and MsrA inh 0.0.
O=C(Oc1ccc2c(-c3ccccc3)cc(=O)oc2c1)C1CCCCC1 was read as GC-B act 1.8, NPR1 activator 3.4, bovine MsrA act -5.5, m5-HT2A agonist 9.8 and MsrA inh 18.6*.
For O=[N+]([O-])c1ccc(Oc2cccnc2)c([N+](=O)[O-])c1 the results were GC-B act 1.9, NPR1 activator 2.4, bovine MsrA act 0.1, m5-HT2A agonist -0.8 and MsrA inh 4.5*.
COc1cc(OC)c(OC)cc1/C=C1\CC(C)C/C(=C\c2cc(OC)c(OC)cc2OC)C1=O (stereo not given) was read as GC-B act 7.0, NPR1 activator 49.4*, bovine MsrA act -3.6, m5-HT2A agonist 0.3 and MsrA inh -0.7.
Screening Cc1ccsc1/C=N/NC(=O)c1ccc2c(c1)OCCO2 returned GC-B act 1.4, NPR1 activator -4.2, bovine MsrA act -4.9, m5-HT2A agonist -3.1 and MsrA inh 3.5.
For CCCOC(=O)CSc1nnc(-c2ccc(Cl)cc2Cl)o1 the results were GC-B act -3.9, NPR1 activator 63.0*, bovine MsrA act -4.6, m5-HT2A agonist 3.5 and MsrA inh 0.8.
Cc1ccc(F)c(Cn2cnc3c(cnn3C(C)(C)C)c2=O)c1Cl was read as GC-B act 38.0*, NPR1 activator 31.8, bovine MsrA act -2.2, m5-HT2A agonist -0.5 and MsrA inh -0.6.
Screening COc1ccc(-c2nc3ccccc3n2Cc2ccc(C)cc2)cc1 returned GC-B act 48.4*, NPR1 activator 63.1*, bovine MsrA act -6.0, m5-HT2A agonist -2.7 and MsrA inh -0.3.
Screening O=C(C1CCN(S(=O)(=O)c2ccccc2)CC1)N1CCc2ccccc21 returned GC-B act -4.1, NPR1 activator -1.0, bovine MsrA act -3.5, m5-HT2A agonist 3.1 and MsrA inh -0.5.
CCN(CC)S(=O)(=O)c1ccc(N=Nc2c(C)[nH]n(C(N)=S)c2=O)cc1 was read as GC-B act 3.8, NPR1 activator 0.6, bovine MsrA act -12.1, m5-HT2A agonist -4.0 and MsrA inh 4.5*.
CC(O)(CS(=O)(=O)Cc1ccccc1)C(=O)Nc1cccc(C(F)(F)F)c1 (stereo not given) was read as GC-B act 0.9, NPR1 activator -0.6, bovine MsrA act 10.3*, m5-HT2A agonist -4.0 and MsrA inh 0.0.
CC(C)(C)c1ccc(S(=O)(=O)N2CCC(C(=O)NCc3cccs3)CC2)cc1 was read as GC-B act 4.5 and NPR1 activator 1.6.
For Cc1ccc(Cc2c(-c3ccco3)nc3c(C)cc(Br)cn23)cc1 the results were GC-B act 49.7*, NPR1 activator 49.0*, bovine MsrA act -10.4, m5-HT2A agonist -12.4 and MsrA inh -0.2.
`COc1ccc(Nc2c3c(c(C#N)c4nc5ccccc5n24)CCC3)cc1` gave GC-B act 28.0, NPR1 activator 41.0*, bovine MsrA act 1.1, m5-HT2A agonist 0.4 and MsrA inh -0.6.
Screening CC(C)(C)OC(=O)N1c2ccccc2[C@]2(N3CCCC3)C[C@H](C(=O)O)N(C(=O)OC(C)(C)C)[C@H]12 returned GC-B act -1.8 and NPR1 activator -1.6.
Screening O=C(NN=Cc1ccc2c(c1)OCO2)c1ccccc1 returned GC-B act -2.1, NPR1 activator 2.8, bovine MsrA act -9.9, m5-HT2A agonist -2.5 and MsrA inh 3.6.
C[N+]1(CCC(=O)c2ccccc2)CCCCC1 was read as GC-B act 0.1, NPR1 activator 72.5*, bovine MsrA act 6.0, m5-HT2A agonist -4.4 and MsrA inh 0.7.
